This excerpt belongs to a sample that is enriched for hits.
Pf Dd2 growth: inhibitors of Plasmodium falciparum Dd2 growth; P. falciparum Dd2 growth, SYBR Green, 72 h; Potency, µM (titrated, usually from 28.9 µM), most hits filed as inhibitors; hit rate 4.3% among 120,000; AID 1347417; active = well fitted inhibition curve with a large enough effect; also: nearly all actives have a fitted effect of over 65% in size
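Readout: SYBR Green fluorescence, 485 nm excitation, 535 nm emission, after ~16 h lysis at 37C. Before that, Dd2-infected red cells (2.5% hematocrit) grew 72 h with compound, 29 uM top final concentration.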
Large screens that a line does not name were inactive.

Cc1ccc(CCNC(=O)c2ccc3c(c2)N(Cc2cccc(F)c2)C(=O)c2ccccc2S3)cc1	none
O=C(Nc1ccc(F)c(Cl)c1)C1CCN(C(=O)c2ccc(F)cc2)CC1	none
CC(C)CCNC(=O)c1cnc2n1CCN(Cc1cccs1)CC2	none
CCOc1ccc(C2NC(=O)N(CC)C3=C2C(=O)OC3)cc1 (stereo not drawn)	none
CC(C)(C)c1ccc(CN(Cc2ccco2)c2cnc(S(C)(=O)=O)nc2C(=O)Nc2ccc(F)cc2)cc1	Pf Dd2 growth 7.9µM
COc1ccc(NC(=O)CCSc2nc(-c3ccco3)cc(C(F)(F)F)n2)cc1	none
CC(C)(C)OC(=O)N1CCC(c2c(C(=O)NCc3ccco3)cnn2-c2ccc(F)cc2)CC1	Pf Dd2 growth 7.9µM
CN1CCC(Oc2ncccc2C(=O)O)CC1	none
COC(=O)[C@H](Cc1ccc(OC)cc1)NC(=O)[C@H]1CN(C(=O)c2ccc(N(C)C)cc2)CCN1C(=O)C1CCCCC1	Pf Dd2 growth 0.4µM
O=C(NC1CCc2n[nH]c(=O)n2CC1)c1ccoc1 (stereo not drawn)	none
CN1CCN(Cc2nc(C3(O)CCNCC3)cs2)CC1	none
CC(C)CCN(C1CCOCC1)C1CCN(S(=O)(=O)c2cccnc2)CC1	Pf Dd2 growth 10µM
CNC(=O)CC1C(=O)NCCN1C(=O)c1cc(COc2ccccc2)[nH]n1 (stereo not drawn)	none
Cc1cccc(C2CC(=O)Nc3cc4c(cc32)OCO4)c1 (stereo not drawn)	none
Cc1ccc(OCc2nc(C3CCCN3C(=O)c3sc(C)nc3C)no2)cc1 (stereo not drawn)	none
CCOC(=O)C1CCN(C(=O)c2cc3c(n2C)CCN(Cc2ccccc2)C3)CC1	Pf Dd2 growth 1.6µM
Cc1cc(C)cc(N2C(=O)CCSC23C(=O)N(Cc2ccccc2)c2ccccc23)c1 (stereo not drawn)	none
COc1ccc(-c2cnc([C@@H]3COCCN3Cc3ccccc3)[nH]2)cc1	Pf Dd2 growth 10µM
Cc1cnc(CCNC(=O)COc2ccccc2)n1C1CCC1	Pf Dd2 growth 3.16µM
O=C1CCN(Cc2ccc(F)cc2F)CCCOCCN1	none
COc1ccc(C(=O)N2CCc3ccc(C(=O)O)cc32)cc1	none
CCN(CC)C(=O)C1=C(C)Nc2nc3ccccc3n2C1c1cccc(Cl)c1 (stereo not drawn)	Pf Dd2 growth 11µM
COc1cccc(N2C(=O)NC(=NC3CCCC3)C23CCN(C(=O)c2ccccc2F)C3)c1 (stereo not drawn)	none
CC(C)c1nc2c(c(-c3ccc(O)cc3)n1)CN(Cc1cccn1C)CC2	none
COc1ccc(NC(=O)N2CCc3c([nH]c4ccc(OC)cc34)C2c2ccc(OC)cc2)cc1 (stereo not drawn)	Pf Dd2 growth 4.5µM
CC(C)Oc1ccc2c(NC(=O)CN3CCOCC3)nn(CC(F)(F)F)c2c1	none
Cc1cnc(CC2CCN(C(=O)Nc3ccccc3)C2)n1CC1CC1 (stereo not drawn)	none
CC(C)(C)n1nnnc1C1CC2(CCOCC2)C(=O)N1Cc1ccco1 (stereo not drawn)	none
CCc1ccc(NC(=O)c2ccc(Cn3nc(N4CCN(c5ccccc5)CC4)ccc3=O)o2)cc1	Pf Dd2 growth 11.2µM
Cc1ccc(C)c(CN2C(=O)c3ccccc3S(=O)(=O)c3ccc(C(=O)N4CCN(C)CC4)cc32)c1	Pf Dd2 growth 5µM
Cc1cccc(-n2c(-c3ccco3)nc3c(cnn3-c3ccccc3C)c2=O)c1	none
COc1cc(CNCCc2ccccc2C)ccc1OCC(O)CN1CCOCC1 (stereo not drawn)	Pf Dd2 growth 11.2µM
CCn1ccc(C(=O)N2CCC(c3cc(Cc4ccccc4)[nH]n3)CC2)n1	none
C#CCNC(=O)c1nc(-c2cccnc2)c2cnccn12	none
CN1CCCCCCN(C(=O)NC2CCCCC2)[C@H]2CCC[C@H]2C1=O	none
COc1cccc(CN2C[C@@H](F)[C@@H](OCc3nc4ccccc4[nH]3)C2)n1	none
CCOC(=O)C1(Cc2ccc(Cl)cc2)CCN(C(=O)CC2=CCCCC2)CC1	none
CC(C)c1nnc(NC(=O)Cn2nc3c(cc2=O)CCCCC3)s1	none
CCC(=O)C1=C(c2ccc(OC)c(OC)c2)N(C(=O)CC)n2c(CC)nnc2S1	Pf Dd2 growth 1.4µM
O=C(N[C@@H]1CCC[C@@H]1C(=O)N1CCCCC1)c1ccncc1	none
CC(=O)c1cccc(NC(=O)Cn2c(-c3ccc(F)cc3)nc(C)c(CCO)c2=O)c1	none
CC(C)c1ccc(C2N=C(N)Nc3nc4ccccc4n32)cc1 (stereo not drawn)	Pf Dd2 growth 3.2µM
O=C(c1ccc(N2CC3CC(C2)[C@H]2CCCC(=O)N2C3)nc1)N1CCN(c2ccccc2)CC1 (stereo partly drawn)	none
CC(C)CCNC(=O)N1CCC(N2CC3CC(C2)[C@H]2CCCC(=O)N2C3)CC1 (stereo partly drawn)	none
O=C(c1ccccc1)N1C[C@H]2OC(=O)N(CCc3cccc(Cl)c3)[C@H]2C1	none
CN1CCC(N2CCC(N3C(=O)C4(CCCCC4)C3c3ccncc3)CC2)CC1 (stereo not drawn)	none
O=C(CSc1nc(-c2ccc(Cl)cc2)nc2c1Cc1ccccc1O2)N1CCCCC1	none
O=C(c1ccno1)N1CCOC[C@H](Oc2ccc(C(F)(F)F)cn2)C1	none
Cc1ccc(OCCC2CCN(C(=O)CC(F)(F)F)C2)cc1 (stereo not drawn)	none
O=C1OC[C@@H]2CCN(C3CCC3)Cc3ccc(F)cc3N12	none
CC(C)c1ccc(NC(=O)C2CCN(C(=O)c3ccc(F)cc3)CC2)cc1	none
COc1ccc(C(=O)Nc2ccc(-c3noc([C@@H]4CCCN4Cc4ccco4)n3)cn2)cc1	none
FC(F)(F)c1ccccc1-c1cc(-c2cccnc2)c2cncn2c1	none
COc1ncccc1-c1ncc2c(n1)OCCN(Cc1ccccc1)C2=O	none
COC1CCC12CCN(C(=O)C1CC1)CC2 (stereo not drawn)	none
CC(C)Cc1nc2nccc(-c3ccccc3)n2n1	none
COc1ccccc1C(=O)NC1CCN(c2cc(-c3ccc(F)cc3)[nH]n2)C1 (stereo not drawn)	none
Cc1ccc(NC(=O)C2CCCN(S(=O)(=O)c3cccc4nsnc34)C2)c(C)c1 (stereo not drawn)	none
CCCN1C(=O)c2[nH]nc(-c3cccc(OC)c3)c2C1c1ccccn1 (stereo not drawn)	none
N#Cc1ccccc1S(=O)(=O)N1C[C@@H]2C[C@H](C1)c1c(-c3ccccc3F)ccc(=O)n1C2	none
COc1ccc(-c2cc(N3CCCC(NC(=O)c4ccc(F)cc4F)C3)n[nH]2)cc1 (stereo not drawn)	none
O=C(c1ccccc1OCC1CCCN(C2CCCC2)C1)N1CCCC1 (stereo not drawn)	none
Cn1cccc1CN1CCC2(Cc3ccccc3CNC2=O)C1 (stereo not drawn)	none
Cc1cn2nnc(C(=O)NCc3ccc4c(c3)OCO4)c2c(=O)[nH]1	Pf Dd2 growth 6.3µM
COCCN1CC(CO)C2(CCN(C3CCSCC3)CC2)C1 (stereo not drawn)	none
Cc1cc(C)c2c(=O)cc(C(=O)Nc3sc4c(c3C(=O)NCc3cccnc3)CCCC4)oc2c1	none
O=C1NC[C@@H](CCC(=O)N2CCC(O)CC2)N2C[C@@H](NCc3ccccc3)C[C@@H]12	none
CC(C)c1nc2c(c(-c3ccc(O)cc3)n1)CCN(Cc1cccc3ccccc13)CC2	Pf Dd2 growth 3.2µM
O=C(O)C[C@@H]1CCN(S(=O)(=O)c2ccccc2)C[C@@H]1CCN1CCN(c2cccc(C(F)(F)F)c2)CC1	none
COc1ccc(CNC(=O)c2cc3cn(C4CC4)cc3s2)cc1OC	none
CC[C@H]1CN(C(=O)C(C)(C)C)CC[C@H]1CC(=O)N1CCC(C(=O)OC)CC1	none
COc1ccc(CNC(=O)CC[C@]23CC[C@](C)(O)C[C@H]2C(C)(C)C[C@@H]3NC(=O)c2cccs2)cc1	none
